# Whole data set: some 68,000 sequences, median “fluorescence intensity (a.u.)” near 9,100, cut for the highest 2% near 16,000. The full list was thinned out, with the highest values kept by preference.
# Target: OsWRKY34 (Oryza sativa, UniProt Q0JBA9 1-250)
# Assay: protein-binding microarray (RPBM); PBS, 2% BSA, 51.3 ng/ul salmon testes DNA, 50 uM zinc acetate, 200 nM TF, 25 C, 1 h; high values mean tight binding
# Conditions: protein: recombinant; tags: N-terminal polyhistidine and DsRed monomer fusion (pET32a); label: CyDye5-dUTP incorporated in the synthesized complementary strand; 3' TTTTT single-stranded linker to array surface; dsDNA, one strand shown
# Outline: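 For the binding signal, per-feature fluorescence intensity was read in arbitrary units on an Axon 4000B scanner. Before scanning, a 2% BSA-blocked custom Agilent array made double-stranded with Cy5-dUTP was washed after 1 h at 25 °C with 200 nM protein and 50 µM zinc acetate. The proteins were Ni–NTA-purified transcription factors with N-terminal polyhistidine and DsRed fusions, expressed in E. coli BL21-CodonPlus.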
# Sequence of OsWRKY34 (Q0JBA9 entry or part of it): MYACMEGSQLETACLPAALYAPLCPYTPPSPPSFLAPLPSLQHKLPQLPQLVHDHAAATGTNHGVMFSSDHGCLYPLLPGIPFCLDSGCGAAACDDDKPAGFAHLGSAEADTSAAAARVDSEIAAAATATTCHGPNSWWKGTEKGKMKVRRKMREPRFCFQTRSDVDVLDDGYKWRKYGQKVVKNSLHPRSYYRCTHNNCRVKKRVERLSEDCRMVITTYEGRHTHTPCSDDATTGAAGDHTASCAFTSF
row,Sequence,binding signal
1,ATCTCCGTCGGTGGGGAAAAGGAGGTGGGGAGGGGAGGAGCGGAGTCACCTAGTGCAG,18800 fluorescence intensity (a.u.)
2,ATTTCTAGTCATGCCCGATAACCACTCCGGCACGACCACGCGGAGTCACCTAGTGCAG,8150 fluorescence intensity (a.u.)
3,CGGGTTCAATATATTGTTTTTTTTAAGACTGGTTCAATATCGGAGTCACCTAGTGCAG,8880 fluorescence intensity (a.u.)
4,GTCCCATCACCTTATTTCTCATTTTGATTTACTTTTATCTCGGAGTCACCTAGTGCAG,9330 fluorescence intensity (a.u.)
5,GGGTGGGTTGATTTGATAGACTTCTTTTGCTTTTGATAAACGGAGTCACCTAGTGCAG,29100 fluorescence intensity (a.u.)
6,TAGATCAATACTGCCTAACGAACTTTTTTTTTTTTTTACGCGGAGTCACCTAGTGCAG,16400 fluorescence intensity (a.u.)
7,GTGTATTCTACTTAGTAATTTACTTGGCTTGAATTTTTTTCGGAGTCACCTAGTGCAG,28900 fluorescence intensity (a.u.)
8,TGCCGTGGGATGGGGTTGCGGGAGGAGGAGGGTGCTACTACGGAGTCACCTAGTGCAG,17000 fluorescence intensity (a.u.)
9,CTATTTTGGCCACTCGGGAGATGGTGTTGTTTCTGAATTTCGGAGTCACCTAGTGCAG,8180 fluorescence intensity (a.u.)
10,ACCCTAGCCACCCCGCGTCGCCCGCCTCGGCGCGCCCAAACGGAGTCACCTAGTGCAG,9260 fluorescence intensity (a.u.)
11,CATGGGCTAATGTCCTTTTTTTATATATTTTTTTTGCCCTCGGAGTCACCTAGTGCAG,8990 fluorescence intensity (a.u.)
12,TCTACGCCGCCGGCGGCGGCGGCGGCGGCAACTGCGGCGCCGGAGTCACCTAGTGCAG,47800 fluorescence intensity (a.u.)
13,AAGAGACTTCTATATCTCTATATCCTTCTTATTTGCGTCCCGGAGTCACCTAGTGCAG,8080 fluorescence intensity (a.u.)
14,GGGGAGTTGGGATTTTTGGCGATGTGGGTTTCGTACACCGCGGAGTCACCTAGTGCAG,9870 fluorescence intensity (a.u.)
15,AGTCAAATTTGTTTTTTTTCGTTGCAACTTGTATAATTTACGGAGTCACCTAGTGCAG,9430 fluorescence intensity (a.u.)
16,TGGATTTAGGATGTTACTTTGATTTGGGGATTTGGGGTTTCGGAGTCACCTAGTGCAG,17200 fluorescence intensity (a.u.)
17,AACATTGATGAGAATTGAAATCATTTCGTTGCTCTAATCTCGGAGTCACCTAGTGCAG,8340 fluorescence intensity (a.u.)
18,CTCCGTAAGCTCCAGCCCACTGCCACCGCTGCTCCAGCTACGGAGTCACCTAGTGCAG,8250 fluorescence intensity (a.u.)
19,ACGTAGGAAGGTGGAAGCGGTTTCTTGGGGTTTGGATATGCGGAGTCACCTAGTGCAG,11000 fluorescence intensity (a.u.)
20,CGGGGTTTCACTTGGTTTTAATTGTTCCTGTGCTGCGTCGCGGAGTCACCTAGTGCAG,18700 fluorescence intensity (a.u.)
21,GGGTATAAAGTCACTCTATTCGTTCTCACCGTTTTTTCGGCGGAGTCACCTAGTGCAG,8150 fluorescence intensity (a.u.)

row,Sequence,binding signal
1,AAACAGAGGTTTTTCTCCTGTACATGTGTCCCATGCCAACCGGAGTCACCTAGTGCAG,9880 fluorescence intensity (a.u.)
2,ACTCCATATCGCTTCGCGATTTTTTGTTGACCAAATCAATCGGAGTCACCTAGTGCAG,9610 fluorescence intensity (a.u.)
3,GTCTCGGTCTTTTCGATCTCGGTCTTTTCGGTTCGGTCTTCGGAGTCACCTAGTGCAG,9340 fluorescence intensity (a.u.)
4,ATGGCGTTTGGGTTTGGCTCGGGTTGATCTGGATAAGGGACGGAGTCACCTAGTGCAG,9020 fluorescence intensity (a.u.)
5,CGCCTCCGGCCTCCTCACGCACTGCCGCACCACGTCGCACCGGAGTCACCTAGTGCAG,9020 fluorescence intensity (a.u.)
6,TCCTCATGCCTCTTTTTCCTCCTCCTTCCTTCTCTCATTCCGGAGTCACCTAGTGCAG,10200 fluorescence intensity (a.u.)
7,AACCCACAATTACGCGGCGGTGCATTCTCGTTGCTTTGACCGGAGTCACCTAGTGCAG,11400 fluorescence intensity (a.u.)
8,CGTTGACTTTTCTAAACATGTTTGACCGTTCGTCTTATTCCGGAGTCACCTAGTGCAG,28400 fluorescence intensity (a.u.)
9,TCAGCTATCATAGTCTTCTAGAATGCTCTTCTTGTCAGATCGGAGTCACCTAGTGCAG,8220 fluorescence intensity (a.u.)
10,ATTGGGTTGATATTATATTGGCAGGGCCAGAAAGTTTTACCGGAGTCACCTAGTGCAG,8580 fluorescence intensity (a.u.)
11,AATAGATCACCACATTCAATGCAGTTCTTCCGATTAAATTCGGAGTCACCTAGTGCAG,9730 fluorescence intensity (a.u.)
12,CATTATTAAAATATATATGTGTTACATTCGGTATTATATTCGGAGTCACCTAGTGCAG,8650 fluorescence intensity (a.u.)
13,GCACAAAACCCTCGAGCACCGCCCGCCGCTATATAACAACCGGAGTCACCTAGTGCAG,9960 fluorescence intensity (a.u.)
14,GGGCGAGGAGCAGCGGCGGGCGGGCGGATGAGGGGCGGCGCGGAGTCACCTAGTGCAG,11400 fluorescence intensity (a.u.)
15,ACTCTTATTGTCTTCACGTTGTCTTATCAGCCACGATCAACGGAGTCACCTAGTGCAG,17900 fluorescence intensity (a.u.)
16,TAGTGGGGAGGCGGTGGTGCTGCGGGGAGGGAGGGAGCACCGGAGTCACCTAGTGCAG,12800 fluorescence intensity (a.u.)
17,CGTGGGTAATTTGGTTCCTCTTCTTTTTTTGGCTTCCTTTCGGAGTCACCTAGTGCAG,8440 fluorescence intensity (a.u.)
18,GTTATGTTAGGTCTGGTTTTTTGGCTGTAGCAGCAGCAGTCGGAGTCACCTAGTGCAG,8510 fluorescence intensity (a.u.)
19,CCCGGCGTCCTCCTGCTTCCCACCGCATCGTCGCTCGCCGCGGAGTCACCTAGTGCAG,8120 fluorescence intensity (a.u.)
20,AATACTACCTCCGTTTTAAAATGTTTGACGCCGTTGATATCGGAGTCACCTAGTGCAG,8440 fluorescence intensity (a.u.)
21,GAGAGTAAGGATCAGGAGGAGGTGGAGGAGGAGGAGGATGCGGAGTCACCTAGTGCAG,8300 fluorescence intensity (a.u.)

row,Sequence,binding signal
1,TACATCCGTTTCCGTTTCGTTCTGTTCTGTTCTGTTGTTTCGGAGTCACCTAGTGCAG,29200 fluorescence intensity (a.u.)
2,CCGTCGATTTGGTTGGTTGGTTGATCGGCGGCGAGGAGGGCGGAGTCACCTAGTGCAG,11400 fluorescence intensity (a.u.)
3,TCTTTGTTTCCCGCGTTTTGTTGGGGATTCGATTTTCGGGCGGAGTCACCTAGTGCAG,11100 fluorescence intensity (a.u.)
4,CTTGTTGATGTGGGTGTTTCTTGGTCGATCCTTCTTGTTTCGGAGTCACCTAGTGCAG,8330 fluorescence intensity (a.u.)
5,CTACGATCAGAAACAGCGGGGCGGGTTGGGAGGGAGTCCACGGAGTCACCTAGTGCAG,15800 fluorescence intensity (a.u.)
6,TACTGGTCGTCTGGTCTACTCCGTCTCTCCTCTTCTCTCCCGGAGTCACCTAGTGCAG,12200 fluorescence intensity (a.u.)
7,GAGGGATGTCTTATATCTAGTTTTGTGGTTGGAGGATGATCGGAGTCACCTAGTGCAG,8770 fluorescence intensity (a.u.)
8,TAGCTCCATTGTTCGATCTCATCTCCCTTAGCTAGCTACTCGGAGTCACCTAGTGCAG,8130 fluorescence intensity (a.u.)
9,TAGTCTTTGTCGTTTCCATGTATAACTCTATTTATCTTTCCGGAGTCACCTAGTGCAG,12400 fluorescence intensity (a.u.)
10,TAGTCTTTTCCATGTCATGTGATCATGTGTGGAGTTGATTCGGAGTCACCTAGTGCAG,8550 fluorescence intensity (a.u.)
11,ATATTTCCTGTTTGCTCTGTGTTTTCTTCCACCTTCCATTCGGAGTCACCTAGTGCAG,9830 fluorescence intensity (a.u.)
12,TTGGGAGGGTTTTTCACGTTAAATCTCGTGTCTTCTGTAACGGAGTCACCTAGTGCAG,29500 fluorescence intensity (a.u.)
13,GATGTACTGAACTGTTTTTTTTTTCGTTTTTAATTTCTAGCGGAGTCACCTAGTGCAG,8550 fluorescence intensity (a.u.)
14,AGCGTCGCTGCCATCATCGCCGTCGCGTCGCTCGTCGCCGCGGAGTCACCTAGTGCAG,8220 fluorescence intensity (a.u.)
15,ACGTGTCACCTTCTTATTCGCTGGGTTTTTTCTGGTGGGTCGGAGTCACCTAGTGCAG,8770 fluorescence intensity (a.u.)
16,CACCGTTGACTTTTTCTCACATGTTTGACCATTCGTCTTACGGAGTCACCTAGTGCAG,48400 fluorescence intensity (a.u.)
17,TGTACAGTTGGTTCTTTTCTTTTTTTTTTTCAGTTGAGTCCGGAGTCACCTAGTGCAG,9330 fluorescence intensity (a.u.)
18,TTTCCTCCGTCCCTGAGCTGTACTCGCGCCAATCAATCATCGGAGTCACCTAGTGCAG,9570 fluorescence intensity (a.u.)
19,AGGCCTCCACGGCTCCACCTCCTTCCGCTTTCGCCTATCCCGGAGTCACCTAGTGCAG,10000 fluorescence intensity (a.u.)
20,CCCCAGCCCAGTTGGGCCCAAACTGTCCATTCCAGCCATCCGGAGTCACCTAGTGCAG,8330 fluorescence intensity (a.u.)
21,CACAGATCCACTCCATTGCTTCACTACTGCTTTGCTTTTGCGGAGTCACCTAGTGCAG,11000 fluorescence intensity (a.u.)

row,Sequence,binding signal
1,ATTGTTCATTTGTCGTTCCATTACATGTAACTTCACTTCACGGAGTCACCTAGTGCAG,17000 fluorescence intensity (a.u.)
2,GTGGCGCGAGGGGAGGGAAGGGTAGGGCGGCGCGGCGGCGCGGAGTCACCTAGTGCAG,9730 fluorescence intensity (a.u.)
3,GAGTAGTTCGCTTTGGCAGTATGGCATTTGTACACGCTCACGGAGTCACCTAGTGCAG,8660 fluorescence intensity (a.u.)
4,TATATCACATTTAATTATTTTTCCCATGTTCTTGTTTTAACGGAGTCACCTAGTGCAG,9480 fluorescence intensity (a.u.)
5,TTAGGTGTTTTGTAGTAGTGTAATGGGGCATATTCGTGGGCGGAGTCACCTAGTGCAG,8270 fluorescence intensity (a.u.)
6,AGATGGTGTTTGGATGGGAGGGATTTATTTTAGTCCCTCTCGGAGTCACCTAGTGCAG,10200 fluorescence intensity (a.u.)
7,CTTGTGGCTTGTGCAATTCTGTTTCATCGAGTTTGTTAACCGGAGTCACCTAGTGCAG,8830 fluorescence intensity (a.u.)
8,GGACTGCTCCACCATTTTTAGTCCCGGTTGGTAATACCAACGGAGTCACCTAGTGCAG,8570 fluorescence intensity (a.u.)
9,AGGTGGTTGGTGAGGTTTGCTTTGCACGATCGAGTGAGGACGGAGTCACCTAGTGCAG,10500 fluorescence intensity (a.u.)
10,CCTCTACGCGCGGCCAACGCCGCCGCCGCCGCCGCCGCTCCGGAGTCACCTAGTGCAG,8370 fluorescence intensity (a.u.)
11,TGATGTTACTTTGATTTGGGGTTTGATTTGGGAATATGCACGGAGTCACCTAGTGCAG,13500 fluorescence intensity (a.u.)
12,GTGGGGTTGGGTTACGTGGTGGAGCTGAGCCCGGCGGCGCCGGAGTCACCTAGTGCAG,11600 fluorescence intensity (a.u.)
13,TATGTCACGTATAAAATTCTAATGCTAGCTAACTACCATACGGAGTCACCTAGTGCAG,8340 fluorescence intensity (a.u.)
14,TTCTTTTCGCTAGTGATGTCTAGCGTTTCTTTTGACAAATCGGAGTCACCTAGTGCAG,8560 fluorescence intensity (a.u.)
15,TGGTTTGGTTTGCTTCTTCTCTGCTTCAACGGTTGGTCGACGGAGTCACCTAGTGCAG,16900 fluorescence intensity (a.u.)
16,ACCTGGCTGTGCATGTACTACCCCAATGCATTTCTCTCTCCGGAGTCACCTAGTGCAG,8250 fluorescence intensity (a.u.)
17,TGTTGACTTTTTAGTACATATTTAACCATTTGTCTTATTACGGAGTCACCTAGTGCAG,14900 fluorescence intensity (a.u.)
18,TATACCTCTCTCTCTCTCTCTCTCTCTCTCTCTCTCTCTTCGGAGTCACCTAGTGCAG,8280 fluorescence intensity (a.u.)
19,TCTCCTTGATTCCCGCTTCTCACACGCATTATTTGTTTCACGGAGTCACCTAGTGCAG,18500 fluorescence intensity (a.u.)
20,CTAGCCCGTTAACATTACTGTTCATCTCCCTATCCGTCTCCGGAGTCACCTAGTGCAG,9570 fluorescence intensity (a.u.)
21,GAGTTTTTACTTTGTAATGTTTGACCACTCGTCTTATTCACGGAGTCACCTAGTGCAG,8880 fluorescence intensity (a.u.)
